In PubChem BioAssay:
Inconclusive results are not listed. Activity calls are given as the source filed them.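 How the source made its calls, unless noted: active means aptamer binding inhibition above 30%, about 3 SD of noise from non-fluorescent compounds; inactive means inhibition at or below 30%.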

Assays:
[1] = rapamycin-like changes in RPL19A-GFP expression – cell-based, S. cerevisiae, multiplex flow cytometry, primary screen (AID 1862; in the data active means percent of DMSO control GFP below about 86%;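 further: lower values mimic rapamycin by blocking the RPL19A rise seen in DMSO cells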); settings: S. cerevisiae RPL19A-GFP strain, flow cytometry fluorescence, 3 h; at 10 µM; stronger effect = lower value
[2] = TOR pathway GLN3 branch reporter MEP2-GFP changes – S. cerevisiae, multiplex flow cytometry, primary screen (AID 1867;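 active means GFP response, as percent of the DMSO control, above the screen-wide mean plus 3 SD, about 139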;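 further: median GFP channel fluorescence of barcode-gated MEP2-GFP cells measured by flow cytometry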); settings: S. cerevisiae MEP2-GFP strain, 3 h, at 10 µM, stronger effect = higher value, 100% means same as DMSO wells
[3] = TOR pathway RTG branch CIT2 reporter changes – S. cerevisiae, GFP fusion, multiplex flow cytometry, primary screen (AID 1870;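 active means percent response above a set limit, the screen-wide mean plus 3 SD, cut at about 130% in these data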;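 further: barcoded CIT2-GFP strain pooled with four other GFP strains with rapamycin as positive control; median GFP fluorescence per well over plate mean of DMSO wells so 100% = DMSO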); settings: S. cerevisiae CIT2-GFP expression, 3 h, at 10 µM, stronger effect = higher value
[4] = TOR pathway LAP4-GFP level changes – S. cerevisiae, multiplex flow cytometry, primary screen (AID 1873;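 active means GFP signal, as percent of the solvent control, above the screen mean plus 3 SD, about 149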); settings: S. cerevisiae LAP4-GFP expression, 3 h, at 10 µM, stronger effect = higher value
[5] = yeast AGP1-GFP level changes, GLN3 branch – cell-based, multiplex flow cytometry, S. cerevisiae, primary screen (AID 1887;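 active means GFP signal above the screen-wide mean plus 3 SD, that is over about 124.5% of the solvent control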;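 further: AGP1-GFP fusion strain of S. cerevisiae within a five-strain barcoded multiplex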); settings: 3 h, at 10 µM, stronger effect = higher value
[6] = reduced mouse 2C T cell binding to pMHC/ICAM-1 vesicles – MLPCN validation set, flow cytometry, LFA-1/ICAM-1 modulator project, pilot screen (AID 2523;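 active means response below a set limit, under 55% cells CD8-positive and vesicle-bound, and CD8 cells' 90th-percentile brightness under 279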;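 on vesicle binding response: mean PE anti-B7-1 fluorescence of CD8+ cells relative to row control; 100% = QL9-loaded vesicles with DMSO vehicle in the same plate row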); settings: 2C mouse CD8+ T cells, at 7 µM, stronger effect = lower value; double positive events: measured here: CD8+/vesicle+ event percentage
[7] = target: Integrin beta-1 (Homo sapiens) + Integrin alpha-4 (Homo sapiens) (UniProt P13612+P05556); assay: alpha4beta1 integrin LIBS antibody binding reduction – U937 cells, HUTS-21 mAb, flow cytometry, validation set, VLA-4 allosteric modulator project, pilot screen (AID 2674;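 active means inhibition above 50%, about 3 SD of the validation set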;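 further: antibody binding induced by the VLA-4 ligand LDV present at three times its Kd; 0% = LDV ligand with antibody and no compound and 100% = antibody without LDV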); settings: HUTS-21 LIBS mAb binding, at 6.7 µM, stronger effect = higher value, binding induced by LDV ligand
Sequence of Integrin beta-1 (Homo sapiens) + Integrin alpha-4 (Homo sapiens) (P05556 whole entry, looked up): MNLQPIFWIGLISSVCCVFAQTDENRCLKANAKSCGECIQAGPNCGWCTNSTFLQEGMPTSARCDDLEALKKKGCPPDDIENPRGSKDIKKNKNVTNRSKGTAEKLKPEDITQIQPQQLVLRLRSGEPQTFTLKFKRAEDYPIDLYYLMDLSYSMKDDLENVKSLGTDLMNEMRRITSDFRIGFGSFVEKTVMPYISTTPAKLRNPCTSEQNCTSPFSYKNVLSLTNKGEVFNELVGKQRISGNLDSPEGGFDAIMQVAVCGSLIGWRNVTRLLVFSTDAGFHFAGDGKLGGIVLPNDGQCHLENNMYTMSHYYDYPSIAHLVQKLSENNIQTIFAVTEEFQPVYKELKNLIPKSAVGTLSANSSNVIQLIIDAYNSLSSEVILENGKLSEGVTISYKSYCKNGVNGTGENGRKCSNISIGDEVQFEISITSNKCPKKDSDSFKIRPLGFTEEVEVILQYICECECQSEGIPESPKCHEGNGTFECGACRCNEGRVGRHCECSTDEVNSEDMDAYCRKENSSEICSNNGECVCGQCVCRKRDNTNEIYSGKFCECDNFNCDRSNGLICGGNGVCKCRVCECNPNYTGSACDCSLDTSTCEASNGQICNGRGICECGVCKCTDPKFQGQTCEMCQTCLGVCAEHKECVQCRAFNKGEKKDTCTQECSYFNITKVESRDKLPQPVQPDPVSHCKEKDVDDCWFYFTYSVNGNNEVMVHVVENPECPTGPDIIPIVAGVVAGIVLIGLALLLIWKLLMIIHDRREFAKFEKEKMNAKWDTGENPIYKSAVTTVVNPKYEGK
Sequence of Integrin beta-1 (Homo sapiens) + Integrin alpha-4 (Homo sapiens) (P13612 whole entry, looked up): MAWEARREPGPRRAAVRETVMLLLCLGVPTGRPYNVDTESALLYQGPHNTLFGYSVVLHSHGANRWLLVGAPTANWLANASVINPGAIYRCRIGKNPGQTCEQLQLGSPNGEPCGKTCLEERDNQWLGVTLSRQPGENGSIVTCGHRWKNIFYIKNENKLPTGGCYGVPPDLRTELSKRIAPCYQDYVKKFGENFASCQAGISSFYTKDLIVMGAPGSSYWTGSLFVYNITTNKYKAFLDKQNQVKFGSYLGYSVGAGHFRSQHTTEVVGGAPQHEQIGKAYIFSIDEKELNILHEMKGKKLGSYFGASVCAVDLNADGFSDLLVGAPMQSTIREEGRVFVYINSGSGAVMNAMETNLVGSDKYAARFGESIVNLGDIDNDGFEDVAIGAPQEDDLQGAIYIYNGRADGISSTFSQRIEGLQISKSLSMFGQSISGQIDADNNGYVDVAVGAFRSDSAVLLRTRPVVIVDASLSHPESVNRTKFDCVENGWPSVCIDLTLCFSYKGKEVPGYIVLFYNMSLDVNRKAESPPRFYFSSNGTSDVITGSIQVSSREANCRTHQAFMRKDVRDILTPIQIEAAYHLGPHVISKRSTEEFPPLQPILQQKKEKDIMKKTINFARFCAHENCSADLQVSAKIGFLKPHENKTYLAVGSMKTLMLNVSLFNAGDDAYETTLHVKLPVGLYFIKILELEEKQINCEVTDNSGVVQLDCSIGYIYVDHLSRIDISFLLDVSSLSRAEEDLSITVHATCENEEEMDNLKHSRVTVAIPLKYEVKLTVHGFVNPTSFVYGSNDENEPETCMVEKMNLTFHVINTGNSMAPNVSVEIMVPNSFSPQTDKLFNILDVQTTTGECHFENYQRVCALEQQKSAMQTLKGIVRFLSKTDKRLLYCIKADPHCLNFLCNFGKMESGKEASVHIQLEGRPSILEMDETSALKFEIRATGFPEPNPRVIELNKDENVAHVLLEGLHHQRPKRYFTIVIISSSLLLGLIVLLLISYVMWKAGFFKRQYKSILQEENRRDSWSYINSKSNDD

[8] = calorie-restriction mimetic ROS inhibitors, yeast – validation compound set, pilot screen (AID 2706;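 active means superoxide response below 65% of plate, a cut near 3 SD across the whole screen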;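 further: yeast exposed to compound for one week at 30 degrees C before staining; 100% = mean of all compound wells on the same plate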); settings: S. cerevisiae aging, superoxide DHE fluorescence; at 10 µM; stronger effect = lower value
[9] = target: Beta-adrenergic receptor kinase 1 (Homo sapiens) (UniProt P25098); assay: GRK2 binders displacing RNA aptamer, biochemical, validation, human GRK2, bead flow cytometry (AID 488806); settings: bead-bound GRK2, FAM-aptamer displacement, at 10 µM, stronger effect = higher value
Sequence of Beta-adrenergic receptor kinase 1 (Homo sapiens) (P25098 whole entry, looked up): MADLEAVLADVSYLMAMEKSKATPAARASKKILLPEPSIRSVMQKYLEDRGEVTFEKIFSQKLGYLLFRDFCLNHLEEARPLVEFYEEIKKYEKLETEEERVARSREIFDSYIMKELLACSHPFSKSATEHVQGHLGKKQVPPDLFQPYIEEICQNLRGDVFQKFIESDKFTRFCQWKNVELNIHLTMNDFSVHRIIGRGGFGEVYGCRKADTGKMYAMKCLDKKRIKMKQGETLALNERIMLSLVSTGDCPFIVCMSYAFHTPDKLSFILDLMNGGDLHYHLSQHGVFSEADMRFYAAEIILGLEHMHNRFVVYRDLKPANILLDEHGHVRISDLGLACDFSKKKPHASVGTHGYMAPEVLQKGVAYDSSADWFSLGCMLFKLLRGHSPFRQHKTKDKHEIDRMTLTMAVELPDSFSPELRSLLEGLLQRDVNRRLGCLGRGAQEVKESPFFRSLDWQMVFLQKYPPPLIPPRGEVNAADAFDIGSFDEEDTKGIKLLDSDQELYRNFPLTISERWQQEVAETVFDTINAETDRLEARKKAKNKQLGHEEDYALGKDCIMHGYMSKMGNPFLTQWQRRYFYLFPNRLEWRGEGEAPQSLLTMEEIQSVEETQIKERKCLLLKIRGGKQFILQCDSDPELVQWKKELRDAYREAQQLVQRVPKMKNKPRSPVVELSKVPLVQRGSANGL

[10] = target: Beta-2 adrenergic receptor (Homo sapiens) (UniProt P07550); assay: agonist-induced loss of surface beta2AR – cell-based, FAP fluorogen, flow cytometry, validation set, pilot screen (AID 504459;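 active means percent response above 42, roughly 3 SD of non-fluorescent test compounds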;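 further: agonist-driven loss of surface beta2AR via internalization measured by FAP dye flow cytometry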); settings: Am2.2-beta2AR cells, at 10 µM, stronger effect = higher value
Sequence of Beta-2 adrenergic receptor (Homo sapiens) (P07550 whole entry, looked up): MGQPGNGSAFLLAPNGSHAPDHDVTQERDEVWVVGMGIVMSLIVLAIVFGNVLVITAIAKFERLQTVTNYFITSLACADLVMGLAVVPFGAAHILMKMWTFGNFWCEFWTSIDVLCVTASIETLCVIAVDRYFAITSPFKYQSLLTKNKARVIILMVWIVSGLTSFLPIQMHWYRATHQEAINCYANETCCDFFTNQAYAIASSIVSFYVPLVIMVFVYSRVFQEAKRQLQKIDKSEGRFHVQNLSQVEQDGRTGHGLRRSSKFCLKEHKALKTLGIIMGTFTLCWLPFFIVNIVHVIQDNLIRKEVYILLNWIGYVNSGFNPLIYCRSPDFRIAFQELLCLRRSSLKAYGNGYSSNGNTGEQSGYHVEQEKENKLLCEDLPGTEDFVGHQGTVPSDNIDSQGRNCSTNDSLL

[11] = target: AP-2 complex subunit beta (Homo sapiens) (UniProt P63010); assay: beta-arrestin/AP2 interaction blockers – biochemical, validation set, GST-AP2 beads, flow cytometry, pilot screen (AID 504541;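 active means inhibition above 54%, about 3 SD of non-fluorescent compounds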;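 further: AP2 carries R879A mutation and is captured from E. coli lysate; bead-bound FITC arrestin peptide fluorescence measuring arrestin peptide binding to AP2; 0% = DMSO wells and 100% = excess unlabeled arrestin peptide control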); settings: FITC arrestin peptide, at 10 µM, stronger effect = higher value, AP2 beta2 appendage fragment, R879A mutant
Sequence of AP-2 complex subunit beta (Homo sapiens) (P63010 whole entry, looked up, the tested form may be a part, one chain of several): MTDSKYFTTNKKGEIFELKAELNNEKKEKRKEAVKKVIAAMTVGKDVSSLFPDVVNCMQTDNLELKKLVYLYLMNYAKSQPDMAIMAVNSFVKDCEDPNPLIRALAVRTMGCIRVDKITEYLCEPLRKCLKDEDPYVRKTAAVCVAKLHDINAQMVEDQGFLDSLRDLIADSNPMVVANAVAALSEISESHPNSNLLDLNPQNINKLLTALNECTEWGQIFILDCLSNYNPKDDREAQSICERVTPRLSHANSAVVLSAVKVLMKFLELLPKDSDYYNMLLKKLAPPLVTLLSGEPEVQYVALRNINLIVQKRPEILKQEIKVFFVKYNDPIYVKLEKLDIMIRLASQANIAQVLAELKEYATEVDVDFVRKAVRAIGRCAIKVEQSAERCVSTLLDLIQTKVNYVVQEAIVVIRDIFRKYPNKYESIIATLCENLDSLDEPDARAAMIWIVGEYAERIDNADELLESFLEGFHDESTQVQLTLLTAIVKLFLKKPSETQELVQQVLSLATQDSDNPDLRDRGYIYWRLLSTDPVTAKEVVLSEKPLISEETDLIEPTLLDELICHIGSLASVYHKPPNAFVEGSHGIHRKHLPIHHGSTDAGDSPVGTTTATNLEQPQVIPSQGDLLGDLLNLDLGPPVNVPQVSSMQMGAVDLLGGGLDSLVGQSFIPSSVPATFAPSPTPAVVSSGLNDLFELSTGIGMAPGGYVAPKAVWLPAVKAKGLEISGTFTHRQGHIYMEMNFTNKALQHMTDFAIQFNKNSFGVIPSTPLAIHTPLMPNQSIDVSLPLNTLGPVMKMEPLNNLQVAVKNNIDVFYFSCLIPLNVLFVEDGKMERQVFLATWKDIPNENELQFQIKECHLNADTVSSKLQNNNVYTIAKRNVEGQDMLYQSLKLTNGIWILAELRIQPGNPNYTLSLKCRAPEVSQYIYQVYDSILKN

[12] = cytosolic pH regulators acting via V-ATPase – S. cerevisiae, pHLuorin, HTS validation (AID 504600; in the data active means response above about 15%;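 further: plate controls were DMSO for no effect and reference compound for full effect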); settings: V-ATPase proton transport, at 10 µM, stronger effect = higher value
[13] = test system: anti-desmoglein-3 scFv antibody binding to human DSG3; assay: blockers of pathogenic pemphigus antibody–desmoglein-3 binding – biochemical, validation compound set, bead-based, flow cytometry, pilot screen (AID 588368;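 active means binding below the plate cutoff, the plate median minus 3 SD, with a reading above zero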;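 further: signal is the median channel fluorescence of bead-bound GFP antibody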); settings: Protein G beads, DSG3-Fc, scFv-GFP binding, at 10 µM, stronger effect = lower value
[14] = Nile Red efflux blockade in pump-expressing yeast – validation compound set, multiplex, phenotypic, pilot screen (AID 588506;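 active means efflux inhibition above 0.42, the validation set average plus 4 SD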;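 further: Nile Red retained in cells so higher fluorescence means more efflux inhibition; 0 = negative control wells and 1 = enniatin B 25 µM full block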); settings: S. cerevisiae pump-expressing triplex, Nile Red efflux flow cytometry; at 10 µM; stronger effect = higher value; the pumps come from Candida albicans
[15] = target: ATP-binding cassette sub-family B member 6 (Homo sapiens) (UniProt Q9NP58); assay: blockers of ABCB6-driven porphyrin uptake – K562-ABCB6 cells, flow cytometry, validation set, pilot screen (AID 588550;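 active means inhibition above the screen-wide mean plus 3 SD, about 51%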;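 further: 0% = DMSO wells and 100% = benzethonium chloride 70 µM positive control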); settings: K562-ABCB6 porphyrin accumulation, 1 h, at 10 µM, stronger effect = higher value
Sequence of ATP-binding cassette sub-family B member 6 (Homo sapiens) (Q9NP58 whole entry, looked up): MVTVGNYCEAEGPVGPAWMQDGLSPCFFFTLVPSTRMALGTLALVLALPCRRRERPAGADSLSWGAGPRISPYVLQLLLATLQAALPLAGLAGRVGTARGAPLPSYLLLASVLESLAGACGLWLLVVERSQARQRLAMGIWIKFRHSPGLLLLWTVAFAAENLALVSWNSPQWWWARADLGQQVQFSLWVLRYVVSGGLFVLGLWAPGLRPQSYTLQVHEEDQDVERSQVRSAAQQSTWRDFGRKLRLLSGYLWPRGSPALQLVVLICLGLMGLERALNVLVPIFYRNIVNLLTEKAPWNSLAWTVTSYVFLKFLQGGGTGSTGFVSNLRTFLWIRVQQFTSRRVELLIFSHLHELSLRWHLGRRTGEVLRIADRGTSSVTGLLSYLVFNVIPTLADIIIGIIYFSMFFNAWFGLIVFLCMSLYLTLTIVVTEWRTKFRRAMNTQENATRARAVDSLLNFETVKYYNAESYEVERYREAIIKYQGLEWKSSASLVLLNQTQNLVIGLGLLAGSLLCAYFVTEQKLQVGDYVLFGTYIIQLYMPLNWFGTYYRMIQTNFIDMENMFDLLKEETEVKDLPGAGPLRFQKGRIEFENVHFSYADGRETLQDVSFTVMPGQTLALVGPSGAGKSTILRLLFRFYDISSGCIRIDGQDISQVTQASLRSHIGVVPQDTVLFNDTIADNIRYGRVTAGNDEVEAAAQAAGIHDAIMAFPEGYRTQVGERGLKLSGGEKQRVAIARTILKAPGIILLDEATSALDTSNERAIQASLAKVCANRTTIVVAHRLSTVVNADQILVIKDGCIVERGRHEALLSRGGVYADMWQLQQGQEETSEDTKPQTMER

[16] = AML differentiation inducers, ER-HoxA9 marrow cells – cell-based, GFP/MAC1 double positive, flow cytometry, validation set, primary screen (AID 588685;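 active means differentiation response of at least 50%, scaled between solvent and reference control, from cells with both markers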;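 further: compound exposure lasts four days before antibody staining and flow analysis; 0% = DMSO wells and 100% = 5 µM fulvestrant positive control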); settings: stronger effect = higher value, normalized: vehicle 0, fulvestrant 100

Compound	percent of DMSO control GFP [1]	GFP response vs DMSO [2]	percent response of DMSO control [3]	GFP response vs DMSO [4]	GFP response, % of DMSO [5]	double positive events [6] [%]	vesicle binding response [6]	inhibition [7]	superoxide response (% of plate) [8]	aptamer binding inhibition [9]	response [10]	inhibition [11]	response [12]	binding (% of control) [13]	efflux inhibition (fraction of control) [14]	inhibition [15]	differentiation response [16]
Nc1c(C(=O)c2ccccc2)oc2ccccc12	101% (inactive)	96.2% (inactive)	100% (inactive)	93.3% (inactive)	74.2% (inactive)	66	198% (inactive)	-2.53% (inactive)	89.5% (inactive)	-1% (inactive)	-9.17% (inactive)	-8.74% (inactive)	1.23% (inactive)	86.9% (inactive)	-0.32 (inactive)	-18% (inactive)	24.7% (inactive)
Nc1ccn([C@@H]2O[C@H](CO)[C@@H](O)[C@@H]2O)c(=O)n1	101% (inactive)	106% (inactive)	109% (inactive)	114% (inactive)	111% (inactive)	64.5	201% (inactive)	8.29% (inactive)	108% (inactive)	0% (inactive)	-9.36% (inactive)	10.5% (inactive)	-2.75% (inactive)	99.4% (inactive)	-0.08 (inactive)	-10% (inactive)	-11.9% (inactive)
FC(F)(F)c1ccc(-c2noc(CN3CCCN(C4CCCCC4)CC3)n2)cc1	100% (inactive)	105% (inactive)	101% (inactive)	93.3% (inactive)	101% (inactive)	62.5	5350% (inactive)	-7.72% (inactive)	89.3% (inactive)	-12% (inactive)	-4.45% (inactive)	-10.2% (inactive)	3.31% (inactive)	103% (inactive)	-0.14 (inactive)	-11% (inactive)	33.5% (inactive)
CCOC(=O)c1c(O)c2c([nH]c1=O)CCCC2	100% (inactive)	91.9% (inactive)	101% (inactive)	102% (inactive)	96% (inactive)	69.7	109% (inactive)	-34.6% (inactive)	101% (inactive)	3% (inactive)	-11% (inactive)	17.2% (inactive)	-2.71% (inactive)	99.3% (inactive)	0.01 (inactive)	9% (inactive)	5.6% (inactive)
CCc1nc2ccccc2c(NC(=O)CN2CC(C)CC(C)C2)c1C (stereo not drawn)	99% (inactive)	105% (inactive)	101% (inactive)	90.7% (inactive)	96.2% (inactive)	63.1	179% (inactive)	-7.72% (inactive)	105% (inactive)	-2% (inactive)	0.46% (inactive)	-1.11% (inactive)	9.89% (inactive)	93.8% (inactive)	0.11 (inactive)	10% (inactive)	0.24% (inactive)
COc1ccccc1OS(=O)(=O)c1ccc(NC(C)=O)cc1	87.1% (inactive)	123% (inactive)	101% (inactive)	82.5% (inactive)	103% (inactive)	57.8	65.7% (inactive)	10.3% (inactive)	97% (inactive)	2% (inactive)	-16.4% (inactive)	-11.8% (inactive)	-0.65% (inactive)	101% (inactive)	-0.35 (inactive)	4% (inactive)	-4.09% (inactive)
COc1ccc2c(c1OC)C(C1c3c(cc4c(c3OC)OCO4)CCN1C)OC2=O (stereo not drawn)	107% (inactive)	93% (inactive)	121% (inactive)	88.7% (inactive)	111% (inactive)	60.6	54.2% (inactive)	-23.3% (inactive)	95.3% (inactive)	1% (inactive)	-7.53% (inactive)	-1.99% (inactive)	2.98% (inactive)	98.9% (inactive)	0.02 (inactive)	6% (inactive)	-2.69% (inactive)
Cc1cc(/C=N/O)c(C)n1-c1ccc(Br)cc1	100% (inactive)	101% (inactive)	96.5% (inactive)	93.7% (inactive)	91.1% (inactive)	65.6	263% (inactive)	-7.79% (inactive)	115% (inactive)	2% (inactive)	11.8% (inactive)	-0.76% (inactive)	-0.17% (inactive)	105% (inactive)	-0.145 (inactive)	-1% (inactive)	-6.03% (inactive)
O=C(CCc1c[nH]c2ccccc12)NCc1ccco1	102% (inactive)	106% (inactive)	93.8% (inactive)	109% (inactive)	106% (inactive)	63	201% (inactive)	3.99% (inactive)	98.4% (inactive)	-3% (inactive)	-21.7% (inactive)	33.1% (inactive)	1.49% (inactive)	103% (inactive)	0.04 (inactive)	5% (inactive)	0.92% (inactive)
